N370S GC mod – qHTS Assay for Inhibitors and Activators of N370S glucocerebrosidase as a Potential Chaperone Treatment of Gaucher Disease; N370S GC spleen homogenate, 4MU-glucoside fluorescence; Potency, µM (series often up to 59.4 µM), without a hit: at the highest dose activity change, negative = inhibition, usual class: inhibitors; 330,000 tested, 0.092% active; Lysosomal acid glucosylceramidase (Homo sapiens), P04062;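 further: potency means the concentration at half of the fitted maximal effect; 0% = full enzyme activity and -100% = no enzyme basal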
IL2 activator – qHTS of IL-2 Activators; AID 652025, 2013; activation, % (series mostly up to about 46 µM); IL-2 activation reporter assay, cell-based qHTS; stimulated with anti-CD3/CD4/CD28 beads; in transgenic mouse T cells; 360,000 tested, 0.065% active; in the data active means activation above about 50%; inconclusive means mostly about 30% to 49%; further: 0% is about no effect
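Unstimulated transgenic mouse T cells; 60-min compound exposure; bead-based TCR/CD4/CD28 stimulation; 18 h culture, 37 degrees C; dual fluorescence (EGFP, DsRed) plate cytometry.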
BRCA1 expr act – qHTS Assay to Identify Small Molecule Activators of BRCA1 Expression; Potency, µM (titrated, usually from 46.1 µM), without a hit: at the highest dose activation, hits mostly activators; AID 624202, 2012; 380,000 tested, 1.1% active; MCF7-BRCA1-FFLuc reporter, luminescence, 48 h; response scale: scaled: vehicle 0%, 10 µM genistein 100%; further: potency means the concentration at half of the fitted maximal effect; nearly all actives have a fitted effect of over 80% in size
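MCF7-BRCA1-FFLuc cells, 2000/well in phenol-red-free MEM, attached 2 h then treated 48 h at 37 C. Luciferase luminescence read 15 min after reagent; normalized to genistein maximum activation (10microM) and DMSO, concentration-response fitted.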
Nrf2 activator – qHTS of Nrf2 Activators | AREc32 ARE-luciferase reporter (MCF7-derived line), luminescence, 24 h | Potency, µM (doses to about 46.1 µM), inactives show top-dose activation, most hits filed as activators | 410,000 tested, 0.31% active; further: potency means the concentration at half of the fitted maximal effect; % of control where 0% means no effect; nearly all actives have a fitted effect of over 65% in size
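Each well held 1000 AREc32 cells, which were incubated with compound for 24 hr at 37 deg C after overnight attachment, and ARE reporter activity was quantified by firefly luciferase luminescence.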
Chronic BCR inh – qHTS Assay to Find Inhibitors of Chronic Active B-Cell Receptor Signaling. ABC-DLBCL IkBa-CBG/CBR reporter, luminescence ratio, 4 h. Potency, µM (top dose mostly 46.1 µM), for the others: at the top dose activity change, negative = inhibition, hits mostly inhibitors. 340,000 tested, 0.05% active. AID 493014, 2011; active means well fitted inhibition curve with a large enough effect in the signal ratio, with a control signal flat, not every such curve was filed as active; inconclusive means small, poorly fitted or top-dose-only effect, or effect the other way, or a change in a side signal; the % refers to the signal ratio;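 further: potency means the concentration at half of the fitted maximal effect; plate controls were basal doxycycline-induced cells for no effect and cells given 10 µM MG132 for full effect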
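Doxycycline induced both beetle luciferases in TMD8 lymphoma cells; IKK-driven degradation limits the IkappaBalpha-fused green signal, while red luminescence normalises for cell number and nonspecific effects. Compounds tested up to 46 uM, 4 hrs.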
Integrin act MD – qHTS for Activators of Integrin-Mediated Alleviation for Muscular Dystrophy; alpha7betagal myoblasts, beta-gal FDG fluorescence, 48 h; Potency, µM (titrated, usually from 38.3 µM), for inactives: top-dose activation, hits mostly activators; 350,000 tested, 0.064% active; AID 624291, 2012;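 further: potency means the concentration at half of the fitted maximal effect; 100% = response of the positive control SU9516; nearly all actives have a fitted effect of over 60% in size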
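alpha7betagal+/- myoblasts (passage 13, 250/well) treated 48 h at 37C with compounds at 1:260 dilution of DMSO stock. Lysed, then beta-galactosidase activity read as FDG fluorescence (ex 480/em 540) after 30 min, with pre-read for autofluorescence.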
Starred values were filed as active, the others as inactive; ? = inconclusive; . = not tested or not shown. In the library only some 1.4% were active in any assay of this set; here they are far more common. Unless noted, the call rests on the fitted dose curve; in most records, active means well fitted curve in the direction sought with a large enough effect; inconclusive means small, poorly fitted or top-dose-only effect, or another doubt; inactive means no such curve, though single readings can be large; an effect the other way counts as inactive or inconclusive.

SMILES	N370S GC mod	IL2 activator	BRCA1 expr act	Nrf2 activator	Chronic BCR inh	Integrin act MD
Cc1ccc2oc3nc(C)c(C(=O)O)cc3c(=O)c2c1	-0.6%	-2.5	2.82µM*	-2.1%	?	-19.2%
Cc1ccc(Nc2ncc3c(n2)CC(C)(C)CC3=O)cc1	5.8%	1.2	2µM*	2.8%	-0.4%	3.2%
CC(=O)c1ccc(NC(=O)c2cnn3ccccc23)cc1	19.4%	-2.6	-68.8%	-3.3%	?	20.1%
O=C(c1ccccc1)c1cc2cc(Cl)ccc2[nH]1	-2.0%	-0.7	10µM*	10.6%	?	0.0%
COc1cccc(-c2nnc(NC(=O)c3cccs3)s2)c1	1.2%	0.2	3.98µM*	2.4%	?	26.6%
COc1ccc(OC)c(/C=C/c2c3ccccc3cc[n+]2C)c1	.	.	-71.8%	.	.	.
COc1ccc2cc3cc(C(=O)NCc4ccco4)oc3nc2c1	?	-3.9	2.6%	4.2%	-12.8%	-13.2%
Cc1cccc(C(=O)O[C@@H]2[C@H](Cc3ccccc3)NS(=O)(=O)[C@H]3C[C@@H]4C=C[C@]23O4)c1	.	-0.3	0.0%	0.7%	6.8%	-4.8%
O=C1/C(=C/C=C/c2ccco2)SC(=S)N1c1ccc(O)cc1	-12.2%	4.0	53.1%	10µM*	-0.3%	6.5%
S=C(NCc1ccccn1)Nc1ccc(Br)cc1Cl	3.2%	3.1	11.2µM*	4.0%	-1.0%	-12.7%
CCC(CC)c1nnc(NC(=O)COc2ccc3c(c2)OCO3)s1	0.8%	0.3	1.3%	3.0%	-16.1%	-3.5%
COc1cc(C(=O)N/N=c2/sc3ccccc3n2C)cc(OC)c1OC	14.2%	-0.7	-23.7%	-0.4%	-12.7%	14.2%
COc1cccc(C(=O)NC(=O)Nc2cc(C)on2)c1	8.8%	-0.9	7.94µM*	0.9%	?	?
O=C(NCc1ccc(F)cc1)c1cccs1	0.2%	0.0	3.3%	0.6%	-18.2%	1.8%
Cc1ccc(Cl)cc1N1CCN(C(=O)CCSCc2ccccc2F)CC1	.	.	.	0.3%	-7.0%	.
c1ccc(CC2CCN(c3ncnc4sccc34)CC2)cc1	21.9%	-2.7	-3.0%	0.1%	-0.2%	0.0%
COc1cc(/C=C/CN2CCN(Cc3ccc(C)o3)C(CCO)C2)ccc1O (centres undefined)	-6.4%	-1.2	12.2%	2.9%	4.7%	14.1µM*
O=C(Nc1ccc(-c2cnco2)cc1)c1ccccc1	3.4%	0.1	2.82µM*	3.0%	?	-9.8%
Nc1ccc2nc(-c3ccc(N)c(Cl)c3)[nH]c2c1	-9.3%	0.1	4.47µM*	6.0%	?	10.7%
C#CCNC(=O)/C=C/c1ccc(OC)cc1	-2.8%	0.4	12.6µM*	0.5%	?	12.0%
Cc1ccc(C)c(N2CCN(C(=O)C(CC(C)C)NS(=O)(=O)c3ccc4nc(C)sc4c3)CC2)c1 (centres undefined)	.	.	.	-1.1%	.	.
Oc1ccc(COC2CCCC2)c2cccnc12	.	.	.	.	7.31µM*	.
O=c1cccccc1NN=C1CCCCCC1	15.4%	-0.9	10µM*	10.4%	?	9.5%
COc1ccc(-c2nc(C#N)c(NCc3ccco3)o2)cc1	19.6%	-4.8	8.91µM*	15.3%	-5.6%	2.6%
C/C(=N\NC(=O)c1nn(C)c(C)c1Br)c1ccc(NC(=O)C2CCCC2)cc1	0.7%	-1.2	5.01µM*	-0.8%	14.8%	-1.6%
SMILES	N370S GC mod	IL2 activator	BRCA1 expr act	Nrf2 activator	Chronic BCR inh	Integrin act MD
Clc1ccccc1-c1nc2ccccc2[nH]1	22.0%	-0.9	?	5.5%	?	1.4%
CCCCOc1ccc(C(=O)Nc2ccc(C)cc2[N+](=O)[O-])cc1	7.6%	0.8	45.6%	2.4%	?	12.5%
O=S(=O)(NCCNCC=Cc1ccc(Br)cc1)c1cccc2cnccc12	.	.	-41.3%	.	.	.
Cc1cc(Cl)cc2c(N=Nc3ccccc3C(=O)O)c(O)[nH]c12	-3.9%	-2.1	46.6%	2.9%	?	-9.8%
COC(=O)C(NC(=O)CCc1nnc2ccc(N3CCCCC3)nn12)C(C)C (centres undefined)	-0.4%	-1.1	11.2µM*	-0.2%	5.6%	-6.2%
C=CCOc1ccc2c(c1)c(=O)cc(C(=O)O)n2CC	1.8%	-0.1	-1.8%	-0.4%	6.6%	-23.4%
O=C(Nc1nncs1)c1cccnc1Cl	21.3%	-0.7	-13.8%	-0.9%	?	17.0%
COc1ccccc1Nc1nc(-c2cccnc2)cs1	-1.0%	0.3	10µM*	5.4%	-28.1%	28.8%
S=C(Nc1ccc(Cl)cc1)Nc1ccc2c(c1)OCCO2	-3.9%	-2.9	7.08µM*	-0.3%	2.3%	5.8%
O=C(NC(=S)NC1CCCCCC1)c1cncc(Br)c1	16.7%	-0.3	11.2µM*	3.7%	0.7%	-19.1%
CCOC(=O)C1=C(C)Nc2ccccc2N/C1=N\S(=O)(=O)c1ccccc1	4.6%	-0.6	-4.0%	-0.1%	-5.6%	21.3%
O=C(CNC(=O)C(c1ccccc1)c1ccccc1)OCC(=O)c1cccc2ccccc12	.	.	3.2%	.	.	.

Screening data from PubChem BioAssay.
